According to PubChem BioAssay (NCATS):
Results filed as inconclusive are left out. Entries that show only a call come without a potency. Values without a mark were called inactive. Activity calls are given as the source filed them. The call rests on the fitted dose curve; in most records, active means well fitted curve in the direction sought with a large enough effect; inconclusive means small, poorly fitted or top-dose-only effect, or another doubt; inactive means no such curve, though single readings can be large; an effect the other way counts as inactive or inconclusive.

What was measured:
[1] = tested on: Zika virus NS2B-NS3 protease; test: Primary screen GU AMC qHTS for Zika virus inhibitors (AID 1347154); further: nearly all actives have a fitted effect of over 70% in size; further: potency means the concentration at half of the fitted maximal effect
Outline: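 Unlinked Zika NS2B hydrophilic domain–NS3 protease complex at 25 nM in 10 mM Tris-HCl pH 8.0, 0.01% Tween 20, with an AMC peptide substrate. Fluorescence change (340/450 nm) over 15 min at room temperature, normalized to controls, fitted to 4-parameter Hill.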

[2] = tested on: Zika virus NS2B-NS3 protease (unlinked complex); test: Primary screen GU Rhodamine qHTS for Zika virus inhibitors: Unlinked NS2B-NS3 protease assay (AID 1347159); further: nearly all actives have a fitted effect of over 60% in size; further: potency means the concentration at half of the fitted maximal effect
Outline: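 Unlinked NS2B/NS3, 25 nM; Rhod110 peptide, 1.5 microM; compounds, up to 114 microM. Reaction run 15 min at RT in 10 mM Tris-HCl pH 8.0, 0.01% Tween 20; kinetic fluorescence change fitted with a 4-parameter Hill model.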

[3] = tested on: Zika virus NS2B-NS3 protease (linked construct); test: Primary screen NINDS Rhodamine qHTS for Zika virus inhibitors (AID 1347160); further: nearly all actives have a fitted effect of over 55% in size
Outline: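 Single-chain NS2B-NS3 protease, 25 nM, pH 8.0; compounds preincubated 15 min. Activity: Rhodamine110 release from 1.5 microM substrate over 15 min, room temperature, data fitted to 4-parameter Hill.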

| SMILES | Potency [1] | Potency [2] | Potency [3] |
| --- | --- | --- | --- |
| Clc1cccc(-n2nnnc2NCc2ccccc2Oc2ccccn2)c1Cl | inactive | inactive | inactive |
| CN(C)CC=CC(=O)Nc1cc2c(Nc3ccc(F)c(Cl)c3)ncnc2cc1O[C@H]1CCOC1 | inactive | – | – |
| COc1ccc2c(c1)CC[C@@H](CN(C)CC(=O)O)[C@H]2c1ccccc1 | inactive | inactive | inactive |
| COc1cc(-c2nn(C3CCC(N4CCN(C(C)=O)CC4)CC3)c3ncnc(N)c23)ccc1NC(=O)c1cc2ccccc2n1C (centres undefined) | inactive | inactive | inactive |
| CC(O)C1C(=O)N2C(C(=O)O)=C(SC3CNC(C(=O)N(C)C)C3)C(C)C12 (centres undefined) | inactive | inactive | inactive |
| c1nc2nc(Nc3ccc(N4CCOCC4)cc3)nc(NC3CCCCC3)c2[nH]1 | inactive | inactive | inactive |
| C1Cc2[nH]nc(-c3nn[nH]n3)c2C1 | inactive | inactive | inactive |
| Cn1cc(-c2ccncc2)c(-c2ccc(OCc3ccc4ccccc4n3)cc2)n1 | inactive | inactive | inactive |
| O=C(c1ccc(Nc2nccc(-c3cc4ccccc4s3)n2)cc1)N1CCC(N2CCCC2)CC1 | inactive | inactive | inactive |
| Clc1cccc(-c2nnnn2Cc2cccnc2)c1Cl | inactive | inactive | inactive |
| Cc1cccc(C=NNc2cc(N3CCOCC3)nc(OCCc3ccccn3)n2)c1 | inactive | – | – |
| Nc1nc(Nc2ccc(S(N)(=O)=O)cc2)nn1C(=O)c1c(F)cccc1F | inactive | inactive | inactive |
| COc1cc(OC2CCN(C)CC2)ccc1Nc1ncc2c(n1)n(C1CCCC1)c(=O)n2C | inactive | – | – |
| Nc1nc(NCCNc2ncc(-n3ccnc3)c(-c3ccc(Cl)cc3Cl)n2)ccc1[N+](=O)[O-] | inactive | inactive | inactive |
| CN(C)c1nc(Cc2ccc(NC(=O)c3ccc4ccccc4c3)cc2)nc(Cl)c1CC(=O)O | inactive | 28.2 µM (active) | – |
| O=C(Cc1ccc(-c2ccc(OCCN3CCOCC3)cc2)cn1)NCc1ccccc1 | inactive | inactive | inactive |
| COc1ccc2c(OCc3nnc4ccc(-c5ccccc5)nn34)ccnc2c1 | inactive | inactive | – |
| CCN(CC)CCNC(=O)c1ccc2nc(-c3ccccc3)c(-c3ccc(CN4CCC(n5c(=O)[nH]c6ccccc65)CC4)cc3)nc2c1 | inactive | inactive | inactive |
| CCCNC(=O)Nc1ccc(Oc2ncnc3cc(OC)c(OC)cc23)cc1Cl | inactive | inactive | inactive |

| SMILES | Potency [1] | Potency [2] | Potency [3] |
| --- | --- | --- | --- |
| c1ccc2c(CCNc3ccc(Nc4ccncc4)cc3)c[nH]c2c1 | inactive | inactive | inactive |
| CC1COC2(CCN(c3nc(=O)c4cc(C(F)(F)F)cc([N+](=O)[O-])c4s3)CC2)O1 (centres undefined) | inactive | inactive | inactive |
| O=C1CCC[C@@H]2[C@H]3CCC[N+]4([O-])CCC[C@@H](CN12)[C@@H]34 (some centres undefined) | inactive | inactive | inactive |
| Cc1cn2cc(C(=O)N(C)CCO)cc(N[C@@H]3CCOc4cccc(C)c43)c2n1 | inactive | inactive | inactive |
| CCCCCCCCCC(=O)N[C@@H](Cc1c[nH]c2ccccc12)C(=O)N[C@H](CC(N)=O)C(=O)N[C@@H](CC(=O)O)C(=O)N[C@@H]1C(=O)NCC(=O)N[C@@H](CCCN)C(=O)N[C@@H](CC(=O)O)C(=O)N[C@H](C)C(=O)N[C@@H](CC(=O)O)C(=O)NCC(=O)N[C@H](CO)C(=O)N[C@@H]([C@@H](C)CC(=O)O)C(=O)N[C@@H](CC(=O)c2ccccc2N)C(=O)O[C@@H]1C | inactive | inactive | inactive |
| CC(=O)OCCN1C(=O)c2c(C)nc3ccc(S(=O)(=O)N4CCOCC4)cc3c2C1=O | inactive | – | – |
| CC1(C)CC(=O)c2c(C(F)(F)F)nn(-c3ccc(C(N)=O)c(NC4CCC(OC(=O)CN)CC4)c3)c2C1 (centres undefined) | inactive | inactive | inactive |
| NC(=O)c1c(OCc2c(F)cc(Br)cc2F)nsc1NC(=O)NCCCCN1CCCC1 | inactive | inactive | inactive |
| Cc1ccc(CN2CCNCC2)cc1NC(=O)CNc1ccc(F)c(F)c1 | inactive | inactive | inactive |
| CC(C)=CCCC(C)=CCCC(C)=CCSc1ccccc1C(=O)O | 13.6 µM (active) | – | – |
| COc1cc2c(Nc3ccc(NC(=O)c4ccccc4)cc3)ncnc2cc1OCCCN1CCOCC1 | inactive | inactive | inactive |
| COc1ccc(C(=O)CC2(O)C(=O)Nc3c(Cl)ccc(Cl)c32)cc1 (centres undefined) | inactive | inactive | inactive |
| N#CCNC(=O)c1ccc(-c2ccnc(Nc3ccc(N4CCOCC4)cc3)n2)cc1 | inactive | inactive | inactive |
| CN[C@H]1CCc2cc(OC)c(OC)c(OC)c2-c2ccc(OC)c(=O)cc21 | inactive | – | – |
| c1cc(-c2cnn3cc(-c4ccc(OCCN5CCCCC5)cc4)cnc23)ccn1 | inactive | – | – |
| COc1cc(C(=O)N2CCC(N3CCN(C)CC3)CC2)ccc1Nc1ncc2c(n1)N(C)c1ccccc1C(=O)N2C | inactive | inactive | inactive |
| O=C(O)c1ccc2c(c1)nc(Nc1cccc(Cl)c1)c1ccncc12 | inactive | 39.8 µM (active) | – |
| CC(C)Nc1cc(C(F)(F)F)cc2nc(NC(=O)c3cccnc3)nn12 | inactive | inactive | inactive |
